Test results as given in PubChem BioAssay (NCATS).
Inconclusive results are not listed. Active and inactive are the calls of the source. Unless noted, calls come from the whole dose curve; as a rule, active = well fitted inhibition curve with a large enough effect; inconclusive = small, poorly fitted or top-dose-only effect; inactive = flat fitted curve, though single readings scatter.

What was measured:
[1] = AP1 Signaling Pathway (AID 357; active = well fitted curve in either direction with a large enough effect, not every such curve was filed as active;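 note: ME-180 reporter cells stimulated with EGF at its EC50 level; % is set by controls: 0 for no effect and ±100 for the full control effect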)
Outline: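 Modulation of EGF-driven AP-1 transcription was assessed with a beta-lactamase reporter in ME-180 cells. Compound and EC50 EGF were co-incubated 5 hours at 37 °C before 2.5-hour CCF4 loading at room temperature and dual-emission reading.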

[2] = molecular target: Cytochrome P450 1A2 (Homo sapiens) (UniProt P05177); assay: p450-cyp1a2 (AID 410; calls by dose curve; note: potency is the fitted concentration of half-maximal effect;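 for activity change, negative = inhibition: -100% = full effect of reference inhibitor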)
Outline: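 Read-out is luminescence from luciferin produced by CYP1A2 demethylation of Luciferin-ME (100uM, at Km). Detection reagent stopped the 60 min NADPH-dependent reaction; signals were normalized to 57 uM furafylline.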

[3] = NFAT Signaling Pathway (AID 444; active = well fitted curve in either direction with a large enough effect, not every such curve was filed as active;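 note: carbachol stimulus at about its EC50 of 1 µM final; % is set by controls: 0 for no effect and ±100 for the full control effect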); details: Jurkat NFAT-bla M1, carbachol, beta-lactamase ratio, 5 h; at 17.2 µM (top of the series) unless noted
Outline: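 Jurkat cells with NFAT-driven β-lactamase reporter and co-expressed M1 receptor, stimulated with carbachol (final 1 uM, ~EC50), compound titration, 5 h at 37 °C. CCF4 loaded 1 h at RT; 460/530 nm ratio gave %activity and AC50.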

[4] = Stat Signaling Pathway (AID 446; active = well fitted curve in either direction with a large enough effect, not every such curve was filed as active;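 note: ME-180 cervical cancer cells given 40 pM IL-6 alongside compound; SIE-controlled beta-lactamase reporter measured as 460/530 nm FRET emission ratio; % is set by controls: 0 for no effect and ±100 for the full control effect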)
Outline: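 Emission at 460 and 530 nm (excitation 405 nm) reports SIE-controlled beta-lactamase in ME-180 cells. Cells received compound with 40 pM IL-6 for 5 hrs at 37 C; data scaled between 300 pM IL-6 and 125 nM JAK-inhibitor controls.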

[5] = molecular target: Glucocorticoid receptor (Homo sapiens) (UniProt P04150); assay: GR-GFP Redistribution (AID 450;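 active = compounds whose dose series gives a full or clear partial fitted curve of increased nuclear translocation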; note: potency is the fitted concentration of half-maximal effect); details: U2OS GR-GFP nuclear translocation, laser cytometry, 2 h
[6] = molecular target: Glucocorticoid receptor (Homo sapiens) (UniProt P04150); assay: GR-EFC Redistribution (AID 451; calls by dose curve; note: potency is the fitted concentration of half-maximal effect); details: CHO-K1 GR-EFC translocation, beta-gal luminescence, 2 h
Outline: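 CHO-K1 cells expressing nuclear EA and GR-ED fragments of b-gal; compounds titrated up to 46 uM final, 2 h at 37 C. GR nuclear translocation read as complemented b-gal luminescence after 1 h RT detection.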

[7] = molecular target: Mitogen-activated protein kinase 10 (Mus musculus) (UniProt Q61831); assay: JNK3 AlphaScreen Assay (AID 530; active = well fitted curve in either direction with a large enough effect, not every such curve was filed as active;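 note: kinase came from lysate of stimulated human HepG2 cells; signal reports phosphorylation of biotinylated GST-cJun 1-79 at Ser73 with 10 µM ATP; % is set by controls: 0 for no effect and ±100 for the full control effect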)
Outline: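 HepG2 lysate (IL-1b/TNFa pre-activated) + biotin-GST-cJun 1-79 + anti-pSer73 cJun; cpd titration, 15 min RT; ATP 10 uM start; Tris pH 7.6, MgCl2, DTT, vanadate; beads in EDTA buffer; AlphaScreen.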

[8] = molecular target: 3',5'-cyclic-AMP phosphodiesterase 4B (Homo sapiens) (UniProt Q07343); assay: qHTS Assay for Inhibitors of PDE-IV (AID 607; active = well fitted activation curve with a large enough effect in the main read-out, with a control signal flat, not every such curve was filed as active; note: % of control where 0% means no effect)
Outline: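 The readout is membrane depolarisation from a cAMP-sensing CNG channel, detected with a potential dye at ex 535/em 590. Cells were HEK293-derived (endogenous PDE-IV) at 1000 cells/well, titrated up to 22.9 uM final.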

[9] = qHTS Assay for Lipid Storage Modulators (AID 1519; calls by dose curve); details: Drosophila S3 cells, BODIPY lipid droplet/cell ratio, laser cytometry, cells loaded with oleic acid
Outline: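 Cells seeded at 5,000 per well were treated with compounds over a concentration series and loaded with oleic acid (400 uM, as added). Lipid droplet fluorescence (488 nm excitation, 500-530 nm channel) was read by laser-scanning cytometry and normalized to 20 uM Triacsin C.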

[10] = molecular target: Ubiquitin carboxyl-terminal hydrolase 1 (Homo sapiens) (UniProt O94782); assay: Inhibitors of USP1/UAF1: Pilot qHTS (AID 504865);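 note: rhodamine fluorescence freed from ubiquitin-rhodamine substrate followed over time; top concentration of the series differs between compounds; % is set by controls: 0 for no effect and ±100 for the full control effect; nearly all actives have a fitted effect of over 35% in size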
Outline: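 Deubiquitinase activity followed as kinetic rhodamine fluorescence release from 150 nM Ub-Rho. 1 nM USP1/UAF1 with compound, after 15 min room-temperature preincubation, in HEPES pH 7.8 buffer containing TCEP, EDTA, BSA and Tween-20.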

[11] = molecular target: Luciferin 4-monooxygenase (Photinus pyralis) (UniProt P08659); assay: Biochemical firefly luciferase enzyme assay for NPC (AID 624030); note: nearly all actives have a fitted effect of over 70% in size; note: potency is the fitted concentration of half-maximal effect;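 for activity change, negative = inhibition: purified P. pyralis luciferase at 10 nM with luciferin and ATP substrate; 0% = DMSO and -100% = full luciferase inhibition by PTC124 control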
Outline: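 Purified P. pyralis luciferase at 10 nM in 50 mM Tris Acetate (final), luminescence read within 5 minutes of enzyme addition to compounds. Activity normalised to PTC124 versus DMSO; concentration-response curves classed by r2, magnitude and activity.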

[12] = qHTS profiling for inhibitors of Plasmodium falciparum proliferation (AID 504749);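 note: 0% = DMSO vehicle and full inhibition = artemisinin control; nearly all actives have a fitted effect of over 60% in size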; details: P. falciparum in erythrocytes, SYBR Green DNA, 72 h, at 12.8 µM (top of the series)
Outline: (§1)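 SYBR Green fluorescence (ex 485 nm, em 535 nm) reports parasite DNA after 72 h compound exposure of infected red cells at 0.3% parasitemia, 2.5% hematocrit; signal normalized to 0.29 uM artemisinin and vehicle wells.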

C2A = assay: as above; details: P. falciparum in erythrocytes, SYBR Green DNA, 72 h; series mostly up to 12.8 µM
Outline: as §1

CP217 = assay: as above; details: P. falciparum in erythrocytes, SYBR Green DNA, 72 h; series mostly up to 12.8 µM
Outline: as §1

CP238 = assay: as above; details: P. falciparum in erythrocytes, SYBR Green DNA, 72 h; series mostly up to 12.8 µM
Outline: as §1

CP250 = assay: as above; details: P. falciparum in erythrocytes, SYBR Green DNA, 72 h; series mostly up to 12.8 µM
Outline: as §1

FAB9 = assay: as above; details: P. falciparum in erythrocytes, SYBR Green DNA, 72 h; series mostly up to 12.8 µM
Outline: as §1

JCK = assay: as above; details: P. falciparum in erythrocytes, SYBR Green DNA, 72 h; series mostly up to 12.8 µM
Outline: as §1

PC49 = assay: as above; details: P. falciparum in erythrocytes, SYBR Green DNA, 72 h; series mostly up to 12.8 µM
Outline: as §1

SC27B = assay: as above; details: P. falciparum in erythrocytes, SYBR Green DNA, 72 h; series mostly up to 12.8 µM
Outline: as §1

[13] = measured here: cell count channel max response
[14] = measured here: lipid channel max response

Chain of Cytochrome P450 1A2 (Homo sapiens) (P05177 whole entry, looked up): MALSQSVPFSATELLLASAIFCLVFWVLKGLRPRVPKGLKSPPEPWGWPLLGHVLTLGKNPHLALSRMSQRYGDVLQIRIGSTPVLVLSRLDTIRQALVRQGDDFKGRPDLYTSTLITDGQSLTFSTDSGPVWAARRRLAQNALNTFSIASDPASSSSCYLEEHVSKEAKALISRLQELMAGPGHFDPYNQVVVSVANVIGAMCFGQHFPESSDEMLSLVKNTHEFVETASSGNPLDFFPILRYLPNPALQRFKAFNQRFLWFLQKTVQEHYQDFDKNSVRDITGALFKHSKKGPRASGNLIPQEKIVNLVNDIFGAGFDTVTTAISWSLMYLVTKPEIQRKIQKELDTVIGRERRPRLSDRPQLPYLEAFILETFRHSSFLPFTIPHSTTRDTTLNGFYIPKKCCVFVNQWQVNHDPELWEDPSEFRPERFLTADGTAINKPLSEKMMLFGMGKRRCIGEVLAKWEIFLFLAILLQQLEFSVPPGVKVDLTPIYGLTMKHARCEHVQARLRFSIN
Chain of Ubiquitin carboxyl-terminal hydrolase 1 (Homo sapiens) (O94782 whole entry, looked up): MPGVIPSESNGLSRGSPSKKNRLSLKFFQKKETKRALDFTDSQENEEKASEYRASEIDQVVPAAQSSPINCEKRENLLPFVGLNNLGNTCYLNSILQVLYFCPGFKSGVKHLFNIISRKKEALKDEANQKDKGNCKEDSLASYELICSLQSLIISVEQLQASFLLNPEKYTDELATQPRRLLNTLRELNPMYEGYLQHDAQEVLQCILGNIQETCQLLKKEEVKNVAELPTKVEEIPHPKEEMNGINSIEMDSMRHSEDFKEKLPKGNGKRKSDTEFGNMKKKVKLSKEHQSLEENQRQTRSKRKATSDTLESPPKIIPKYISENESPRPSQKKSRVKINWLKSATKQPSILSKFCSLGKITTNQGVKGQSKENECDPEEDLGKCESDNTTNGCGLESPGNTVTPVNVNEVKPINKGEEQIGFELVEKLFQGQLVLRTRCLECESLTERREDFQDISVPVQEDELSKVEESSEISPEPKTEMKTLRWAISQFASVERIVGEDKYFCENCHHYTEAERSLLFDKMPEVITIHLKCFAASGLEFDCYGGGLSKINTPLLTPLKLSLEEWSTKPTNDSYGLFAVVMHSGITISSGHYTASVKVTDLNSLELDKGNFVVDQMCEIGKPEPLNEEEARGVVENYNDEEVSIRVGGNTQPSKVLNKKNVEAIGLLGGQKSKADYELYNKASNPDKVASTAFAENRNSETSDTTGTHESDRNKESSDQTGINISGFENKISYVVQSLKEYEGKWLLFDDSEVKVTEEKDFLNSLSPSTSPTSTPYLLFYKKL
Chain of Luciferin 4-monooxygenase (Photinus pyralis) (P08659 whole entry, looked up): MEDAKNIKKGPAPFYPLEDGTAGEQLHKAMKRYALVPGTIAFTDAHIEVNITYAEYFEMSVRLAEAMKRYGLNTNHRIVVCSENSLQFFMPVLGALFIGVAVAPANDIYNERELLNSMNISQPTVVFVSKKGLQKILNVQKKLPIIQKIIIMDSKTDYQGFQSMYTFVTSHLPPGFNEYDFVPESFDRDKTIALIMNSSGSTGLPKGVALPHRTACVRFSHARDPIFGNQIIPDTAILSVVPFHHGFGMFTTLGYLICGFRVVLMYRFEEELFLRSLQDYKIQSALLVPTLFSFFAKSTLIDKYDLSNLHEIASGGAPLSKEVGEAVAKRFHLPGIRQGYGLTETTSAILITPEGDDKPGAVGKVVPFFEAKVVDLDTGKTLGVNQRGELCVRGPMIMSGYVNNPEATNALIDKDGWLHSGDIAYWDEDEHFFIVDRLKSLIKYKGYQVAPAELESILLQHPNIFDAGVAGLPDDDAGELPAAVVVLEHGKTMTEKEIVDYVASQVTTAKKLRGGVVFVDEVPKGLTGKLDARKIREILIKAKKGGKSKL
Chain of Glucocorticoid receptor (Homo sapiens) (P04150 whole entry, looked up, the tested form may be a part): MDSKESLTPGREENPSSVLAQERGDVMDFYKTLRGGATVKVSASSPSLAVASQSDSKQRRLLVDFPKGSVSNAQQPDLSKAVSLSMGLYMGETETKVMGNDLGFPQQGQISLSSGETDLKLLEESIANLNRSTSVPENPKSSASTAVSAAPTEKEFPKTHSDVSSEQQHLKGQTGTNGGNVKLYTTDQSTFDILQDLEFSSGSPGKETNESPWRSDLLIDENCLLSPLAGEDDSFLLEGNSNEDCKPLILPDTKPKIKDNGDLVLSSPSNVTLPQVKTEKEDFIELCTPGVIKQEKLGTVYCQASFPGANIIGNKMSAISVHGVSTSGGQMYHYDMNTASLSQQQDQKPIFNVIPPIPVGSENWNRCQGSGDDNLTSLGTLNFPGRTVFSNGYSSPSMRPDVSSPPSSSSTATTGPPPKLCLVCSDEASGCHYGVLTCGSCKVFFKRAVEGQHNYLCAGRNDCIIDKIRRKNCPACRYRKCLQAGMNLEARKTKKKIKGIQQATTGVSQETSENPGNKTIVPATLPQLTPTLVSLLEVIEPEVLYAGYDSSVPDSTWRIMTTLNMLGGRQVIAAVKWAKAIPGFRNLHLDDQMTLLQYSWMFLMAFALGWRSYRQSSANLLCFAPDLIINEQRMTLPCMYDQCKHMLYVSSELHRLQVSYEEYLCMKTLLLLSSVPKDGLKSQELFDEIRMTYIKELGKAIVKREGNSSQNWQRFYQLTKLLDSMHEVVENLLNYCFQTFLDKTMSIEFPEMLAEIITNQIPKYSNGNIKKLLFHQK
Chain of 3',5'-cyclic-AMP phosphodiesterase 4B (Homo sapiens) (Q07343 whole entry, looked up): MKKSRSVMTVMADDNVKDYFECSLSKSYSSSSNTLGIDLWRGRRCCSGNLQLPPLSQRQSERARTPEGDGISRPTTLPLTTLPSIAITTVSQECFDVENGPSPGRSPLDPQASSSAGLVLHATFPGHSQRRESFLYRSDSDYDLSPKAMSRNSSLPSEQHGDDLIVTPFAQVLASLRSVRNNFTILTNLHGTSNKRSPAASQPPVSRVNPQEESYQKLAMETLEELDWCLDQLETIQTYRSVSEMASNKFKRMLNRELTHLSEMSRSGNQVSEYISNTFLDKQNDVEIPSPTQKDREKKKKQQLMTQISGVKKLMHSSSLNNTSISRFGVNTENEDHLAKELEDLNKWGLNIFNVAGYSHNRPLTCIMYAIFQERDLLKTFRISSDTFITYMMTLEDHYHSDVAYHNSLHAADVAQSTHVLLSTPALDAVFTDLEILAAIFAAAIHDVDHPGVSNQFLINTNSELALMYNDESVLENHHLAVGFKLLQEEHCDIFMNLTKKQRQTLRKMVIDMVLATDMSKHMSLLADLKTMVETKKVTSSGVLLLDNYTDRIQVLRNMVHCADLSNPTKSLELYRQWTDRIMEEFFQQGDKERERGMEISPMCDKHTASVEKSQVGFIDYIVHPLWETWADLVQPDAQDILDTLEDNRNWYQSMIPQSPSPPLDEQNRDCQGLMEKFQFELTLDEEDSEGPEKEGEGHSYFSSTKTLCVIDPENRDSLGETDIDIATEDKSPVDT

COc1ccc2c3c([nH]c2c1)[C@@H]1C[C@@H]2[C@@H](C[C@H](O)[C@H](OC)[C@H]2C(=O)O)CN1CC3
-20%: max response [9, 14]
-18.6%: max response [9, 13]
inactive: outcome [1] | Potency [2] | activity change, negative = inhibition [3] -14.4% | outcome [4] | Potency [5] > 20.6 µM | Potency [6] > 20.6 µM | Potency [7] | outcome [8] | activity change, negative = inhibition ([9]; at 25.7 µM (top of the series)) -2.35% | Potency [10]

CO/N=C(\C(=O)N[C@@H]1C(=O)N2C(C(=O)O)=C(COC(N)=O)CS[C@@H]12)c1ccco1
-2.21%: max response [9, 14]
-5.14%: max response [9, 13]
inactive: outcome [1] | Potency [2] | activity change, negative = inhibition [3] 6.11% | outcome [4] | Potency [5] > 20.6 µM | Potency [6] > 20.6 µM | Potency [7] | outcome [8] | activity change, negative = inhibition ([9]; at 25.7 µM (top of the series)) 1.43% | Potency [10]

CCC[C@H]1C[C@H](C(=O)N[C@H]([C@@H]2O[C@H](SC)[C@@H](O)[C@H](O)[C@@H]2O)[C@H](C)O)N(C)C1
inactive: outcome [1] | Potency [2] | activity change, negative = inhibition [3] -5.24% | outcome [4] | Potency [6] > 20.6 µM | outcome [8] | activity change, negative = inhibition ([9]; at 25.7 µM (top of the series)) 0.0766% | Potency [10]
-10.9%: max response [9, 14]
-10.3%: max response [9, 13]

CCCC[C@H](CC)CN1CN(C[C@@H](CC)CCCC)CC(C)(N)C1
0.881%: max response [9, 13]
-2.09%: max response [9, 14]
inactive: outcome [1] | Potency [2] | activity change, negative = inhibition [3] -26.2% | outcome [4] | Potency [7] | outcome [8] | activity change, negative = inhibition ([9]; at 25.7 µM (top of the series)) -1.27% | Potency [11] | activity, negative = inhibition ([12]; parasite line A) -5.01% | activity, negative = inhibition ([12]; parasite line B) 14.7% | Potency (C2A) | Potency (CP217) | Potency (CP238) | Potency (CP250) | Potency (FAB9) | Potency (JCK) | Potency (PC49) | Potency (SC27B)

NS(=O)(=O)c1cc2c(cc1Cl)N[C@@H](C(Cl)Cl)NS2(=O)=O
-19.9%: max response [9, 13] | max response [9, 14]
inactive: outcome [1] | Potency [2] | activity change, negative = inhibition [3] -8.61% | outcome [4] | Potency [7] | outcome [8] | activity change, negative = inhibition ([9]; at 25.7 µM (top of the series)) -2.63% | Potency [10] | Potency [11] | activity, negative = inhibition ([12]; parasite line A) -8.3% | activity, negative = inhibition ([12]; parasite line B) 4.19% | Potency (C2A) | Potency (CP217) | Potency (CP238) | Potency (CP250) | Potency (FAB9) | Potency (JCK) | Potency (PC49) | Potency (SC27B)

COc1c(O[C@H]2O[C@@H](CO)[C@@H](O)[C@@H](O)[C@@H]2O)cc2c(c1OC)-c1ccc(SC)c(=O)cc1[C@H](NC(C)=O)CC2
2.91%: max response [9, 14]
3.12%: max response [9, 13]
inactive: outcome [1] | Potency [2] | activity change, negative = inhibition [3] 5.96% | outcome [4] | outcome [8] | activity change, negative = inhibition ([9]; at 25.7 µM (top of the series)) -1.68% | Potency [10] | Potency [11] | activity, negative = inhibition ([12]; parasite line A) 5.35% | activity, negative = inhibition ([12]; parasite line B) 4.25% | Potency (C2A) | Potency (CP217) | Potency (CP238) | Potency (CP250) | Potency (FAB9) | Potency (JCK) | Potency (PC49) | Potency (SC27B)

Cc1noc(C)c1-c1nc(Nc2ccncc2)c2ccccc2n1
active: Potency [2] 0.1 µM
-10.6%: max response [9, 14]
-5.56%: max response [9, 13]
inactive: outcome [1] | activity change, negative = inhibition [3] -11.9% [at 7.69 µM] | outcome [4] | Potency [5] > 46 µM | Potency [6] > 46 µM | Potency [7] | activity change, negative = inhibition ([9]; at 57.5 µM (top of the series)) -8.29%

NC(=O)c1ccc[n+]([C@@H]2O[C@H](COP(=O)([O-])OP(=O)(O)OC[C@H]3O[C@@H](n4cnc5c(N)ncnc54)[C@@H](O)[C@@H]3O)[C@@H](O)[C@@H]2O)c1
-9.17%: max response [9, 13]
inactive: outcome [1] | Potency [2] | activity change, negative = inhibition [3] 1.83% | outcome [4] | Potency [7] | outcome [8] | activity change, negative = inhibition ([9]; at 25.7 µM (top of the series)) -1.1% | Potency [10] | Potency [11] | activity, negative = inhibition ([12]; parasite line A) 0.56% | activity, negative = inhibition ([12]; parasite line B) 2.43% | Potency (C2A) | Potency (CP217) | Potency (CP238) | Potency (CP250) | Potency (FAB9) | Potency (JCK) | Potency (PC49) | Potency (SC27B)
-22.7%: max response [9, 14]

C[C@@H](C(=O)O)c1ccc(C(=O)c2ccccc2)s1
inactive: outcome [1] | activity change, negative = inhibition [3] 4.12% | outcome [4] | Potency [7] | outcome [8] | activity change, negative = inhibition ([9]; at 25.7 µM (top of the series)) -0.119% | Potency [10] | activity, negative = inhibition ([12]; parasite line A) 5.2% | activity, negative = inhibition ([12]; parasite line B) 16.9% | Potency (C2A) | Potency (CP217) | Potency (CP238) | Potency (CP250) | Potency (FAB9) | Potency (JCK) | Potency (PC49) | Potency (SC27B)
active: Potency [2] 0.251 µM | Potency [11] 4.89 µM
2.32%: max response [9, 14]
1.62%: max response [9, 13]

C=CCSC[C@@H]1Nc2cc(Cl)c(S(N)(=O)=O)cc2S(=O)(=O)N1
inactive: outcome [1] | Potency [2] | activity change, negative = inhibition [3] -2.73% | outcome [4] | Potency [5] > 20.6 µM | Potency [6] > 20.6 µM | Potency [7] | outcome [8] | activity change, negative = inhibition ([9]; at 25.7 µM (top of the series)) -0.966% | Potency [10]
-24.3%: max response [9, 13]
-22.1%: max response [9, 14]

NC(=O)c1cc[n+](CC2=C(C(=O)[O-])N3C(=O)[C@@H](NC(=O)Cc4cccs4)[C@@H]3SC2)cc1
-16.9%: max response [9, 14]
inactive: outcome [1] | Potency [2] | activity change, negative = inhibition [3] -11% | outcome [4] | Potency [7] | outcome [8] | activity change, negative = inhibition ([9]; at 25.7 µM (top of the series)) -1.16% | Potency [10] | Potency [11] | activity, negative = inhibition ([12]; parasite line A) -3.3% | activity, negative = inhibition ([12]; parasite line B) 1.86% | Potency (C2A) | Potency (CP217) | Potency (CP238) | Potency (CP250) | Potency (FAB9) | Potency (JCK) | Potency (PC49) | Potency (SC27B)
-15%: max response [9, 13]
